From PubChem BioAssay (NCATS)
Where “and” joins values, the source holds several entries; their conditions need not be identical. Equal entries are not always repeated. Results filed as inconclusive are left out. Calls of active or inactive are those of the source. Unless noted, the call rests on the fitted dose curve; in most records, active means well fitted curve in the direction sought with a large enough effect; inconclusive means small, poorly fitted or top-dose-only effect, or another doubt; inactive means no such curve, though single readings can be large; an effect the other way counts as inactive or inconclusive.

Experiments:
[1] = molecular target: Cytochrome P450 1A2 (Homo sapiens) (UniProt P05177); test: p450-cyp1a2 (AID 410; calls by dose curve; further: potency means the concentration at half of the fitted maximal effect)
In short: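 Luminescent demethylation readout: Luciferin-ME (100uM, equal to Km) turned over by 20nM CYP1A2 for 60 min at room temperature after NADPH regeneration addition, following 10 min compound preincubation. Normalization used 57 uM furafylline as full inhibition.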

[2] = molecular target: Glucocorticoid receptor (Homo sapiens) (UniProt P04150); test: GR-GFP Redistribution (AID 450;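 active means compounds whose dose series gives a full or clear partial fitted curve of increased nuclear translocation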; further: potency means the concentration at half of the fitted maximal effect); conditions: U2OS GR-GFP nuclear translocation, laser cytometry, 2 h
[3] = molecular target: Glucocorticoid receptor (Homo sapiens) (UniProt P04150); test: GR-EFC Redistribution (AID 451; calls by dose curve; further: potency means the concentration at half of the fitted maximal effect); conditions: CHO-K1 GR-EFC translocation, beta-gal luminescence, 2 h
In short: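 CHO-K1 cells expressing nuclear EA and GR-ED fragments of b-gal; compounds titrated up to 46 uM final, 2 h at 37 C. GR nuclear translocation read as complemented b-gal luminescence after 1 h RT detection.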

[4] = molecular target: 3',5'-cyclic-AMP phosphodiesterase 4B (Homo sapiens) (UniProt Q07343); test: qHTS Assay for Inhibitors of PDE-IV (AID 607; active means well fitted activation curve with a large enough effect in the main read-out, with a control signal flat, not every such curve was filed as active; further: % of control where 0% means no effect)
In short: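 ACTOne HEK293 cells carry a modified cAMP-gated CNG channel and express endogenous PDE4; plated 1000 cells/well, compounds up to 22.9 uM final. Membrane-potential dye fluorescence (ex 535/em 590) was read; parental cells received 10 uM forskolin + 100 uM RO 20-1724.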

[5] = qHTS Assay for Lipid Storage Modulators (AID 1519; calls by dose curve; further: potency means the concentration at half of the fitted maximal effect); conditions: Drosophila S3 cells, BODIPY lipid droplet/cell ratio, laser cytometry, cells loaded with oleic acid; for activity change, negative = inhibition: at 57.5 µM (top of the series)
In short: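 Cells seeded at 5,000 per well were treated with compounds over a concentration series and loaded with oleic acid (400 uM, as added). Lipid droplet fluorescence (488 nm excitation, 500-530 nm channel) was read by laser-scanning cytometry and normalized to 20 uM Triacsin C.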

[6] = molecular target: DNA dC->dU-editing enzyme APOBEC-3G (Homo sapiens) (UniProt Q9HC16); test: qHTS for inhibitors of Vif-A3G interactions: Validation (AID 588379); further: 0% is about no effect
In short: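 Yellow fluorescence (Ex 488, Em 500-530) of Vif-coexpressing HeLa A3G-eYFP cells, scanned by Acumen cytometer, reports blocked A3G degradation. Cells plated at 700/well overnight at 37 deg C before compound addition, then a further overnight compound incubation at 37 deg C.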

[7] = system: Zika virus NS2B-NS3 protease; test: Primary screen GU AMC qHTS for Zika virus inhibitors (AID 1347154);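 further: 0% = no-inhibitor control and -100% = no-enzyme control; nearly all actives have a fitted effect of over 70% in size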
In short: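 Unlinked Zika NS2B hydrophilic domain–NS3 protease complex at 25 nM in 10 mM Tris-HCl pH 8.0, 0.01% Tween 20, with an AMC peptide substrate. Fluorescence change (340/450 nm) over 15 min at room temperature, normalized to controls, fitted to 4-parameter Hill.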

[8] = Primary qHTS for small molecule stabilizers of the endoplasmic reticulum resident proteome: Secreted ER Calcium Modulated Protein (SERCaMP) assay (AID 1508630); further: on the % scale 0 is the no-effect control and ±100 the full control effect
In short: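 The SH-SY5Y reporter protocol was run at 3 concentrations up to 38.3 uM (primary) or 11 concentrations (follow-up): 16 h compound, 100 nM thapsigargin for 4 h, then extracellular luciferase luminescence.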

[9] = molecular target: Guanine nucleotide-binding protein G(i) subunit alpha-1 (Homo sapiens) (UniProt P63096); test: qHTS Assay for Inhibitors of RGS12 GoLoco Motif Activity (Green Fluorophore) (AID 879);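 further: 0% = labeled peptide with Gαi1 and full inhibition = labeled peptide alone without protein; negative values mean loss of peptide binding seen as reduced polarization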
In short: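 A drop in FITC polarization marked displacement of the FITC-tagged RGS12 GoLoco peptide (10 nM) from Gαi1 (50 nM). Compounds were incubated 10 min at room temperature in Tris pH 7.5 buffer containing 150 mM NaCl, 0.1 mM GDP and 0.05% NP40; unlabeled peptide titration served as control.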

[10] = molecular target: Cytochrome P450 3A4 (Homo sapiens) (UniProt P08684); test: qHTS Assay for Activators of Cytochrome P450 3A4 (AID 885); further: nearly all actives have a fitted effect of over 65% in size
In short: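 CYP3A4 activity: Luciferin-PPXE O-dealkylation, 25uM substrate, 200mM KPO4, RT throughout. Read-out is luciferase luminescence; higher values reflect activation.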

[11] = molecular target: Pyruvate kinase (Leishmania mexicana) (UniProt Q27686); test: qHTS Validation Assay for Inhibitors of Leishmania Mexicana Pyruvate Kinase (AID 945);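 further: 0% = DMSO only neutral control wells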
In short: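 The enzyme is a highly purified E451W mutant of LmPYK used at 0.2 nM. It converts 0.5 mM PEP and 0.1 mM ADP over 1 h at room temperature; product ATP is quantified by luciferase luminescence relative to DMSO controls.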

[12] = molecular target: Alpha-galactosidase A (Homo sapiens) (UniProt P06280); test: Counterscreen for Glucocerebrosidase Inhibitors: qHTS Assay for Human alpha-Galactosidase at pH 4.5 (AID 992); further: 0% is about no effect
In short: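 Citrate buffer pH 4.5, Tween-20 0.005%. Enzyme 2 nM, substrate 80 uM, 20 min RT. Stop pH 10. Fluorescence Ex 365/Em 440. AC50 by Hill fit.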

[13] = molecular target: alpha-glucosidase (Oryza sativa, rice) (UniProt Q653V4); test: Counterscreen for Glucocerebrosidase Inhibitors: qHTS Assay for Rice alpha-Glucosidase at pH 5.0 (AID 997);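 further: 0% = full activity with enzyme and -100% = basal without enzyme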
In short: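 Endpoint fluorogenic assay at pH 5.0: compounds (0.7 nM to 77 uM) titrated against 4 nM rice enzyme and 400 uM 4-MU-alpha-glucoside for 20 min at room temperature; NaOH/glycine stop, read ex 365/em 440 nm, Hill-fitted AC50.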

[14] = molecular target: Mitogen-activated protein kinase 10 (Mus musculus) (UniProt Q61831); test: JNK3 AlphaScreen Assay (AID 530; active means well fitted curve in either direction with a large enough effect, not every such curve was filed as active;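 further: kinase came from lysate of stimulated human HepG2 cells; signal reports phosphorylation of biotinylated GST-cJun 1-79 at Ser73 with 10 µM ATP; on the % scale 0 is the no-effect control and ±100 the full control effect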)
In short: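 Activity was read by AlphaScreen after JNK3-containing HepG2 lysate (cytokine pre-activated) phosphorylated biotinylated GST-cJun with 10 uM ATP at room temperature. Phospho-Ser73 cJun antibody with Protein-A acceptor beads provided detection.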

[15] = molecular target: Ubiquitin carboxyl-terminal hydrolase 1 (Homo sapiens) (UniProt O94782); test: Inhibitors of USP1/UAF1: Pilot qHTS (AID 504865);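 further: rhodamine fluorescence freed from ubiquitin-rhodamine substrate followed over time; top concentration of the series differs between compounds; on the % scale 0 is the no-effect control and ±100 the full control effect; nearly all actives have a fitted effect of over 35% in size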
In short: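 USP1/UAF1 complex at 1 nM preincubated 15 min at room temperature with compound, then Ub-Rho substrate added at 150 nM final. Fluorescence (480/540 nm) read kinetically in 50 mM HEPES pH 7.8, 0.5 mM EDTA, 1 mM TCEP, 0.1 mg/ml BSA, 0.01% Tween-20.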

[16] = molecular target: Cytochrome P450 2C19 (Homo sapiens) (UniProt P33261); test: qHTS Assay for Inhibitors and Substrates of Cytochrome P450 2C19 (AID 899); further: potency means the concentration at half of the fitted maximal effect; nearly all actives have a fitted effect of over 60% in size
In short: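 Luminescent read-out of luciferin formed from Luciferin-H EGE (10uM, equal to KM). Enzyme 5nM in 50mM KPO4; compound added, 10 min at 37C, then NADPH regenerating system for 60 min at 37C. Full inhibition defined by 57uM ketoconazole.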

[17] = AP1 Signaling Pathway (AID 357; active means well fitted curve in either direction with a large enough effect, not every such curve was filed as active;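 further: ME-180 reporter cells stimulated with EGF at its EC50 level; on the % scale 0 is the no-effect control and ±100 the full control effect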); conditions: ME-180 AP-1-bla reporter, EGF-induced, beta-lactamase ratio, 5 h; at 17.2 µM (top of the series)
In short: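 A ratiometric CCF4 readout (405 nm excitation; 460 and 530 nm emission) quantified AP-1-driven beta-lactamase in ME-180 cells after 5 h with compound and EC50 EGF; AC50 values were derived for activators and inhibitors.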

[18] = NFAT Signaling Pathway (AID 444; active means well fitted curve in either direction with a large enough effect, not every such curve was filed as active;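 further: carbachol stimulus at about its EC50 of 1 µM final; on the % scale 0 is the no-effect control and ±100 the full control effect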); conditions: Jurkat NFAT-bla M1, carbachol, beta-lactamase ratio, 5 h; at 17.2 µM (top of the series)
In short: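 Jurkat cells with NFAT-driven β-lactamase reporter and co-expressed M1 receptor, stimulated with carbachol (final 1 uM, ~EC50), compound titration, 5 h at 37 °C. CCF4 loaded 1 h at RT; 460/530 nm ratio gave %activity and AC50.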

[19] = Stat Signaling Pathway (AID 446; active means well fitted curve in either direction with a large enough effect, not every such curve was filed as active); conditions: ME-180 (cervical carcinoma) SIE beta-lactamase reporter, IL-6 stimulated, 5 h; at 17.2 µM (top of the series)
In short: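 Compound effects on IL-6-induced STAT reporter activity were measured in ME-180 cells. After overnight culture, cells were co-treated with 40 pM IL-6 for 5 hrs before beta-lactamase substrate loading at room temperature.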

[20] = measured here: cell count channel max response
[21] = measured here: lipid channel max response

Chain of Cytochrome P450 2C19 (Homo sapiens) (P33261 whole entry, looked up): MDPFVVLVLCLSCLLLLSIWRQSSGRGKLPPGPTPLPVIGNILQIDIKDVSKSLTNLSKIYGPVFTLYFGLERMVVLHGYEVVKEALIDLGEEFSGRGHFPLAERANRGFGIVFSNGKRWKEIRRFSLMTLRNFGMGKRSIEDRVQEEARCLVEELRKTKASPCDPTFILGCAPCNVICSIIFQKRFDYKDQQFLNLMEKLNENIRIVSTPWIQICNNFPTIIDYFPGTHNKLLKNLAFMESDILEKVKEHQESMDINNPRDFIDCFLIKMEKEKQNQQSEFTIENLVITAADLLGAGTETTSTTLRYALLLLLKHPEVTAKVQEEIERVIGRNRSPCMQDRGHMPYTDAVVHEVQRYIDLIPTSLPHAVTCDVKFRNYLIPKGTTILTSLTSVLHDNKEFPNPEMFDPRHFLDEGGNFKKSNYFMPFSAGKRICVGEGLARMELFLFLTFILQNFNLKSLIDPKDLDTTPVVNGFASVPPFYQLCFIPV
Chain of 3',5'-cyclic-AMP phosphodiesterase 4B (Homo sapiens) (Q07343 whole entry, looked up): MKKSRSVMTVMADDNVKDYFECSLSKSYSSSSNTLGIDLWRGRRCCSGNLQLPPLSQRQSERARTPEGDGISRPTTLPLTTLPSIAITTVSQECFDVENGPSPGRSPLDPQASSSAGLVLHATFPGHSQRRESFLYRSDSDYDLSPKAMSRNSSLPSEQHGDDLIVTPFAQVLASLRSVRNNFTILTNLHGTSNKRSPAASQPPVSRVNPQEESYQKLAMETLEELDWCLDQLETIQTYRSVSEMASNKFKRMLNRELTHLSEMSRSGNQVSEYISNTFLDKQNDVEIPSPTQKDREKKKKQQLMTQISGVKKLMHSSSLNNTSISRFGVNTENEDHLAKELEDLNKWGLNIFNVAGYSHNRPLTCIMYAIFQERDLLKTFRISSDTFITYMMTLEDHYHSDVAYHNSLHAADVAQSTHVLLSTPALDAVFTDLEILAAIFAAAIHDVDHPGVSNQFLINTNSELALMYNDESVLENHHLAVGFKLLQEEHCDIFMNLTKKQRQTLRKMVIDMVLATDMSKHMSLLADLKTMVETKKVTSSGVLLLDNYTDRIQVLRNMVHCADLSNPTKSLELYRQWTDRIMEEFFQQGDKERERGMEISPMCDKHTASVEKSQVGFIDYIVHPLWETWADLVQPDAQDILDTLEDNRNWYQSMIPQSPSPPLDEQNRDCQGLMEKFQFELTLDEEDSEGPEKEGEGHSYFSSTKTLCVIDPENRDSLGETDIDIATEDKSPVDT
Chain of Glucocorticoid receptor (Homo sapiens) (P04150 whole entry, looked up, the tested form may be a part): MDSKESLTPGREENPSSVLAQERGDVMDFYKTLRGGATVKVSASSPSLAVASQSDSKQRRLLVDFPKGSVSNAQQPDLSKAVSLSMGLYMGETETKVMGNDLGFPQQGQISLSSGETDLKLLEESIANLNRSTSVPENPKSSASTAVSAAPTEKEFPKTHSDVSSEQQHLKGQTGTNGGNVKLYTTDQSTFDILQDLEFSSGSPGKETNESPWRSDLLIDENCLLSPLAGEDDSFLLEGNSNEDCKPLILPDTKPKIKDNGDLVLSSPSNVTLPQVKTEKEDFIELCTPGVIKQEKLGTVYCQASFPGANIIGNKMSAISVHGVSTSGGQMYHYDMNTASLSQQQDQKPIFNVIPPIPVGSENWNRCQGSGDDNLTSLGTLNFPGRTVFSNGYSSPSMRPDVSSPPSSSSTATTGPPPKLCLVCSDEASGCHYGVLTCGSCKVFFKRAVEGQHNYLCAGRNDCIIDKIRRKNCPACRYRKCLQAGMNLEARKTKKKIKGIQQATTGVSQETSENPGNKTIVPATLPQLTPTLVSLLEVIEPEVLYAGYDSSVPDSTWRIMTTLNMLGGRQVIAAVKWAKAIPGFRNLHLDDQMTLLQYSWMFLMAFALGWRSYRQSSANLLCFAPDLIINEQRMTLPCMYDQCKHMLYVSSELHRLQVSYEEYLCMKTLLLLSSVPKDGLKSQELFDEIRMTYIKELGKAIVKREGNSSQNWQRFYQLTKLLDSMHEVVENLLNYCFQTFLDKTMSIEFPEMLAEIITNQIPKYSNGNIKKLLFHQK
Chain of Cytochrome P450 3A4 (Homo sapiens) (P08684 whole entry, looked up): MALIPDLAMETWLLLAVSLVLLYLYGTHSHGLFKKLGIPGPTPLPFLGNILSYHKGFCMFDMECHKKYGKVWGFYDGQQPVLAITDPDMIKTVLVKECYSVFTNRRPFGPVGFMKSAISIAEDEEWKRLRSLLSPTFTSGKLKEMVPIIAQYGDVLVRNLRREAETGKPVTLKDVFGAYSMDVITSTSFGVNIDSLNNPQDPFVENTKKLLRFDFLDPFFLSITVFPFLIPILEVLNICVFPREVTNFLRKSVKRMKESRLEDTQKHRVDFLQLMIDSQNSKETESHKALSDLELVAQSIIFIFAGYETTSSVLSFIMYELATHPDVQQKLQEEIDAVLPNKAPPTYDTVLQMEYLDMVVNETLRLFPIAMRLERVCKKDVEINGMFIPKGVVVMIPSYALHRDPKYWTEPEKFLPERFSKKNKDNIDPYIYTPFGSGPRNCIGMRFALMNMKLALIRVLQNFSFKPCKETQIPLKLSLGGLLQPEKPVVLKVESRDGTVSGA
Chain of Cytochrome P450 1A2 (Homo sapiens) (P05177 whole entry, looked up): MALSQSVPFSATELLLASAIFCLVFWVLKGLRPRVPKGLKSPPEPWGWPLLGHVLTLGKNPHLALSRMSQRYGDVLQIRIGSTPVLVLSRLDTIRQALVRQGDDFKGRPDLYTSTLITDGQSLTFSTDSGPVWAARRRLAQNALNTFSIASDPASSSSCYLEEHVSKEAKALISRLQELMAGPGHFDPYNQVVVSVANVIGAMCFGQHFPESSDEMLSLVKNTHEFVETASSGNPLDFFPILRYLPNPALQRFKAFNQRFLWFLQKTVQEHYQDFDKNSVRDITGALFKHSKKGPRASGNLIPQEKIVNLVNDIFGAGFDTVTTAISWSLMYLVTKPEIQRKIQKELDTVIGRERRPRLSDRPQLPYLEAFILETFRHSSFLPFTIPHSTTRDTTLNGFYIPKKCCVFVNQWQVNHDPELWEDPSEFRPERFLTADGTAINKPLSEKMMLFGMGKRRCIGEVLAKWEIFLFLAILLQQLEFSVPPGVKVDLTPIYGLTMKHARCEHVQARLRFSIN
Chain of DNA dC->dU-editing enzyme APOBEC-3G (Homo sapiens) (Q9HC16 whole entry, looked up): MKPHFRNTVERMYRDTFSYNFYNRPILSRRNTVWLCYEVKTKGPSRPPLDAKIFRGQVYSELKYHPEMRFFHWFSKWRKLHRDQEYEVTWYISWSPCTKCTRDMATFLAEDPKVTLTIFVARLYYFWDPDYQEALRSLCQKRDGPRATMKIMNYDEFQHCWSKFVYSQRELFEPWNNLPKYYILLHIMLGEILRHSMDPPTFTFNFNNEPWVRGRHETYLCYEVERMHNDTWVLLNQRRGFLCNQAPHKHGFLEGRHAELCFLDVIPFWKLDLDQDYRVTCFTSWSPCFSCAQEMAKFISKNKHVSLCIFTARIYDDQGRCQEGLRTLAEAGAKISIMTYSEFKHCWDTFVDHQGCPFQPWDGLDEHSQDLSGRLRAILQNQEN
Chain of Guanine nucleotide-binding protein G(i) subunit alpha-1 (Homo sapiens) (P63096 whole entry, looked up): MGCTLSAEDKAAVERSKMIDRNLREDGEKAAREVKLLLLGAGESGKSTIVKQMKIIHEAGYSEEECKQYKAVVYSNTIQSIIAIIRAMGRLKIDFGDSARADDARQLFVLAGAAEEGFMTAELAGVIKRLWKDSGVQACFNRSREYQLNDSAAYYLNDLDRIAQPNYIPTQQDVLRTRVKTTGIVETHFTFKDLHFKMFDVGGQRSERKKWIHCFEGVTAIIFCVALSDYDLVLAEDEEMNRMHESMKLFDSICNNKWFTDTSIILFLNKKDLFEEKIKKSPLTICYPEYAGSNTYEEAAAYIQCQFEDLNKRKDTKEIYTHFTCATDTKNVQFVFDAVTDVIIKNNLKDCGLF
Chain of Pyruvate kinase (Leishmania mexicana) (Q27686 2-499 E452W): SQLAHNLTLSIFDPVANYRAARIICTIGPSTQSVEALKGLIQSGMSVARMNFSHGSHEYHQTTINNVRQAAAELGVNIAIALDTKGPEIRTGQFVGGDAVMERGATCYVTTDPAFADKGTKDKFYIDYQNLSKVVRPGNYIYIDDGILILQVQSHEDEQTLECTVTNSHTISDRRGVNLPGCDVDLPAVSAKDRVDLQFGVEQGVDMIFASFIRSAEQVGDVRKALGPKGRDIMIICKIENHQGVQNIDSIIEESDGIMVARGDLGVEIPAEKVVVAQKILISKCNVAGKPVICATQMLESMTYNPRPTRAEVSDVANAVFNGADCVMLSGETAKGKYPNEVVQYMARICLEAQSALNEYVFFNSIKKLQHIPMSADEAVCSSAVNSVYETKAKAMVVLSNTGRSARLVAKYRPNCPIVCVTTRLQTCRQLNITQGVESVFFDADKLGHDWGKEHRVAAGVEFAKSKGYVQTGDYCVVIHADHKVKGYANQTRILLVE
Chain of Alpha-galactosidase A (Homo sapiens) (P06280 whole entry, looked up): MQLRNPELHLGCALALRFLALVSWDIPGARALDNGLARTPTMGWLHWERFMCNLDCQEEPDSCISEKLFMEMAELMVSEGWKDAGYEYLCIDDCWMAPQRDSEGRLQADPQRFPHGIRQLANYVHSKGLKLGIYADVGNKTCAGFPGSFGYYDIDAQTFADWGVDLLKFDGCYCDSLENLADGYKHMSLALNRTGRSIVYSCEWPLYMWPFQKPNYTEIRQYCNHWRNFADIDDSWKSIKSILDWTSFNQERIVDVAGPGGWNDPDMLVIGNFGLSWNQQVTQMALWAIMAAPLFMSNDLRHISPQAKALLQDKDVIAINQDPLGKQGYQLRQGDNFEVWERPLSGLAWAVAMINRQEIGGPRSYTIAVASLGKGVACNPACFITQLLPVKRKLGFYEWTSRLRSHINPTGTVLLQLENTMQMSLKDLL

N[C@@H](CSS(=O)(=O)O)C(=O)O
2.48%: max response [5, 20]
active: Potency [1] 39.8 µM
inactive: Potency [2] > 46 µM | Potency [3] > 46 µM | Potency [4] | activity change, negative = inhibition [5] 3.51% | Potency [6] | Potency [7] | Potency [8]
7.41%: max response [5, 21]

CC(C)(C)c1ccc(S(=O)(=O)/C=C\C#N)cc1
-82.4%: max response [5, 21]
inactive: Potency [2] > 46 µM | Potency [3] > 46 µM | Potency [4] | outcome [9] | Potency [10] | Potency [11] | outcome [12] | outcome [13] | Potency [6] | Potency [7] | Potency [8]
5.78%: max response [5, 20]
active: Potency [1] 3.98 µM and 1.58 µM | Potency [5] 31.6 µM

C[C@@H](CC(=O)O)[C@@H](N)C(=O)O
-10.3%: max response [5, 20]
inactive: Potency [2] > 46 µM | Potency [3] > 46 µM | Potency [4] | activity change, negative = inhibition [5] -3.19% | Potency [6] | Potency [7] | Potency [8]
-14.3%: max response [5, 21]

C=C[C@@]1(C)CC(=O)[C@@]2(O)[C@@]3(C)[C@@H](O)CCC(C)(C)[C@@H]3[C@H](O)[C@H](OC(C)=O)[C@@]2(C)O1
inactive: Potency [3] > 46 µM | Potency [14] | activity change, negative = inhibition [5] -0.114% | Potency [15] | Potency [6] | Potency [7] | Potency [8]
18.7%: max response [5, 21]
active: Potency [1] 31.6 µM
13.9%: max response [5, 20]

CC[C@H](C)C(=O)O[C@H]1CCC=C2C=C[C@H](C)[C@H](CC[C@@H]3C[C@H](O)CC(=O)O3)[C@H]21
inactive: Potency [2] > 46 µM | Potency [3] > 46 µM | Potency [14] | outcome [9] | Potency [10] | Potency [11] | outcome [12] | outcome [13] | Potency [6] | Potency [7] | Potency [8]
active: Potency [1] 31.6 µM

COc1ccc2[nH]c(-c3ccccc3)c(CCNC(C)=O)c2c1
active: Potency [1] 1.26 µM | Potency [16] 7.94 µM
inactive: Potency [2] > 46 µM | Potency [3] > 46 µM | Potency [4] | Potency [10] | Potency [6] | Potency [7] | Potency [8]

Cc1ccc(-c2nn(C(C)(C)C)c3ncnc(N)c23)cc1
inactive: Potency [7] | Potency [8]

CC(C)=CCC/C(C)=C/CC/C(C)=C/CC/C(C)=C/CO
9.56%: max response [5, 20]
inactive: activity change, negative = inhibition [5] 7.37% | Potency [7] | Potency [8]
21.5%: max response [5, 21]

CC(C)(C)n1nc(-c2ccc(Cl)cc2)c2c(N)ncnc21
inactive: Potency [7] | Potency [8]

COc1cc(CNC(=O)CCCC/C=C\C(C)C)ccc1O
active: Potency [1] 1.58 µM and 2 µM and 3.16 µM | Potency [16] 7.94 µM and 6.31 µM
inactive: activity change, negative = inhibition [17] 7.68% | activity change, negative = inhibition [18] -1.65% | activity, negative = inhibition [19] -15.5% | Potency [2] > 20.6 µM and > 46 µM | Potency [3] > 20.6 µM and > 46 µM | Potency [4] | Potency [10] | Potency [6] | Potency [7] | Potency [8]
